# Laboratory results published in PubChem BioAssay AID2528 (National Center for Advancing Translational Sciences (NCATS), 2010).
# Values joined by “and” are separate entries in the source; they are usually repeats but may differ in a detail not shown here. Equal entries are not always repeated. Among all 350,000 compounds or so, about 700 (0.2%) were called active. Many of the other results were omitted from the sample, so actives are more common in it than they were. Unmarked numbers belong to inactive results. Calls come from the whole dose curve; as a rule, active = well fitted inhibition curve with a large enough effect; inconclusive = small, poorly fitted or top-dose-only effect; inactive = flat fitted curve, though single readings scatter. Bridge positions count the residues as written; N and C are the ends. Peptide text beside a SMILES is read from it.
# Target: RecQ-like DNA helicase BLM (Homo sapiens) (UniProt P54132)
# Assay: qHTS Assay for Inhibitors of Bloom's syndrome helicase (BLM); note: nearly all actives have a fitted effect of over 35% in size
# Conditions: recombinant BLM DNA unwinding, fluorescence dequenching; series mostly up to 56.1 µM; activity change, negative = inhibition: at the top concentration
# From the text: Survival of cells and the faithful propagation of the genome depend on elaborate mechanisms of detecting and repairing DNA damage. Treatment of advanced cancer relies on radiation therapy or chemotherapy, which kill cancer cells by causing extensive DNA damage. It is often found, that cancer cells develop resistance to therapy through enhanced activity of DNA repair functions; this has led to an increased interest in developing drugs that interfere with DNA repair, which could sensitize cancer cells to conventional therapy.
# This validation qHTS assay pertains to human BLM, which is important in resolving abnormal DNA structures formed during replication or homologous recombination. Shutting down the expression of BLM leads to chromosomal instability and higher radiation sensitivity in cultured cells.
# The validation assay was a fluorescence quenching based kinetic qHTS for BLM Helicase DNA unwinding. The activity was measured as ATP-dependent separation of a 20-bp DNA duplex extended by 30-nt single-stranded tails (forked duplex). The forked DNA substrate was tagged with rhodamine fluorophore (carboxytetramethyl rhodamine, TAMRA) and BHQ-2 (Black Hole Quencher 2) dark quencher. Strand separation results in an increase in the fluorescence of TAMRA (excitation 525 nm, emission 598 nm). This substrate construct operates in a red-shifted region where very few compound library members have been noted to fluoresce (PubChem AIDs 593 and 594). An additional feature of the assay is the inclusion of 2.5 ug/ml poly (dIdC), to reduce interference by compounds such as DNA intercalators, a major source of false inhibitors.
# Ian Hickson, University of Oxford
# Opher Gileadi, Structural Genomics Consortium, University of Oxford
# Screening Center PI: Austin, C.P.
# Screening Center: NIH Chemical Genomics Center [NCGC]
# Three uL of reaction buffer (25 mM Tris-HCl (pH 8.0), 5 mM NaCl, 2 mM MgCl2, 1mM DTT, 0.01% Tween- 20, and 2.5 ug/ml poly(dI-dC), including enzyme (50 nM BLM), were dispensed into a 1536-well Greiner black assay plate via solenoid-valve based nanoliter dispensers. Compounds (23 nl each in columns 5-48) and control (23 nl each in column 2 as dose-response) were transferred via a Kalypsys pintool equipped with a 1536-pin array. The plates were incubated for 15 min at room temperature, and then 1 ul of substrates (200 nM DNA and 2 mM ATP, final concentrations) was added to start the reaction. The plate was transferred into a ViewLux high-throughput CCD imager where the reaction progress was measured in a discontinuous kinetic mode (two reads spaced 2 hours apart, with intermediate room temperature incubation of the covered assay plate) by using standard red-fluorescence optics (excitation filter 525 nm, emission filter 598 nm). Enzyme-free and vehicle (DMSO) controls were included for signal normalization.
# Potency is the fitted concentration of half-maximal effect.
# Chain of RecQ-like DNA helicase BLM (Homo sapiens) (P54132 whole entry, looked up): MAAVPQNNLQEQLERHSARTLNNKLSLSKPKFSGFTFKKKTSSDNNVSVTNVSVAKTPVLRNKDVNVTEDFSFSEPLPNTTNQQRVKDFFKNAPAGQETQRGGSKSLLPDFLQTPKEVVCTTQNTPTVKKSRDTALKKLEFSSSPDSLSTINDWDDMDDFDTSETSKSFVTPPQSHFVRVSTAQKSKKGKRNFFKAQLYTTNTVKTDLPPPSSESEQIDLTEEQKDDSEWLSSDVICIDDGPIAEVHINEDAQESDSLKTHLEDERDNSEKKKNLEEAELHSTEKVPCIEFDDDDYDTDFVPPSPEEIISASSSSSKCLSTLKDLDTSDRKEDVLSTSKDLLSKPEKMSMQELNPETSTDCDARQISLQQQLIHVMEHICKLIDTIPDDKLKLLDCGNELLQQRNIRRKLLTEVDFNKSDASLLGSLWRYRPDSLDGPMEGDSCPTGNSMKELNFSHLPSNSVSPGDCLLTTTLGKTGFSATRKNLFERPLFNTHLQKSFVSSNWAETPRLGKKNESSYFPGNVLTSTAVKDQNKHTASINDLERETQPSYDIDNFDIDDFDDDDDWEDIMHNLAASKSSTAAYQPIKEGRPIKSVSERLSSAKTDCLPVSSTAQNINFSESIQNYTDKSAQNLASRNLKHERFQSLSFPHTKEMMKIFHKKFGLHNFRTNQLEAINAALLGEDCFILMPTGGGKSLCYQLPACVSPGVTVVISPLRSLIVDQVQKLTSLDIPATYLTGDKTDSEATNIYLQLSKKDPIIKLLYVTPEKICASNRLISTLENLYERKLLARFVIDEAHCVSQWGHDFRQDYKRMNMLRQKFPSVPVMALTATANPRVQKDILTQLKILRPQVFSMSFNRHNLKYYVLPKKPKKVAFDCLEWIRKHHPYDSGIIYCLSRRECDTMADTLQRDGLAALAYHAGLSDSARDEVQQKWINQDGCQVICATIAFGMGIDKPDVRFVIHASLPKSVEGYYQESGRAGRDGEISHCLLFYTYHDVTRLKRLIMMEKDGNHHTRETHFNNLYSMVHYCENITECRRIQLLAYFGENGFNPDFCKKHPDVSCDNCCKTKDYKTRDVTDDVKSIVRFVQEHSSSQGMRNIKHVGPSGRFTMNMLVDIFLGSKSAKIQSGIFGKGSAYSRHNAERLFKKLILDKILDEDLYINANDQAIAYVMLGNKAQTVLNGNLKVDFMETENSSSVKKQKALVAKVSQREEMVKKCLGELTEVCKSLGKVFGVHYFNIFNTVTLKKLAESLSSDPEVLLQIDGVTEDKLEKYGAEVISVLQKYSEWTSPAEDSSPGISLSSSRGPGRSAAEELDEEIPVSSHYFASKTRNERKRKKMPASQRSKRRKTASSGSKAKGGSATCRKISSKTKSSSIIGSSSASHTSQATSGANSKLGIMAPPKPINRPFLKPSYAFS
Compound,"activity change, negative = inhibition",Potency
O=C(c1cc(-c2ccc(Cl)cc2)on1)N1CCN(c2ccccc2)CC1,-2.16%,–
COC(=O)[C@@H]1C[C@@]2(O)[C@H](O)[C@H](O)[C@H](O)C[C@H]2N1CC1CCCCC1,-8.47%,–
COC(=O)[C@@H]1CC2=CC(=O)CC[C@]2(C)[C@@]23O[C@@H]2C[C@@]2(C)[C@@H](CC[C@@]24CCC(=O)O4)[C@H]13,4.16%,–
C[C@@H](O)[C@@H]1NC(=O)[C@H](CCCCN)NC(=O)[C@H](Cc2c[nH]c3ccccc23)NC(=O)[C@H](Cc2ccccc2)NC(=O)[C@H](Cc2ccccc2)NC(=O)[C@H](CC(N)=O)NC(=O)[C@H](CCCCN)NC(=O)[C@@H](NC(=O)[C@@H]2CCCN2)CSSC[C@@H](C(=O)N[C@@H](CCCCN)C(=O)O)NC(=O)[C@H](CO)NC(=O)[C@H](CO)NC(=O)[C@H](Cc2ccccc2)NC1=O (H-PCKNFFWKTFSSCK-OH; disulfide 2-13),21.2%,–
COc1ccc(-c2nc3c(c4c2C[C@H](c2ccccc2)OC4)CN(C(=O)c2cccnc2)CC3)c(C)c1,0.694% [at 12.4 µM],–
CCCC[C@H]1C(=O)N(c2ccccc2)N(c2ccc(O)cc2)C1=O,2.14% [at 21.4 µM],–
COCCNC(=O)Nc1ccc2nc(-c3ccco3)c(-c3ccco3)nc2c1,–,12.6 µM (active)
O=C(Nc1cccc(C(F)(F)F)c1)c1cc(Br)cc(Br)c1O,-13.1%,–
NS(=O)(=O)c1ccc2nc(NC(=O)COc3ccccc3)sc2c1,-2.46%,–
CC(=O)OCC1OC(C#Cc2ccccc2Cl)C=CC1OC(C)=O (centres undefined),2.5% [at 12.4 µM],–
C/C=C(\C)C(=O)OC1C(OC(=O)C2(C)OC2C)c2cc3ccc(=O)oc3cc2OC1(C)C (centres undefined),-4.92%,–
COc1ccc(-c2nc3c(c4c2C[C@H](c2ccccc2)OC4)CN(C(=O)C2CC2)CC3)c(C)c1,-3.76% [at 12.4 µM],–
O=C(c1cnccn1)N1CCC2(CCN(Cc3cc(C(F)(F)F)cc(C(F)(F)F)c3)CC2)CC1,-6.6%,–
N#CCCn1c(=O)c(-c2cc(F)cc(F)c2)nc2cnc(Oc3ccccc3)nc21,-12.2%,–
CCc1c2c(nc3ccc(O)cc13)-c1cc3c(c(=O)n1C2)COC(=O)[C@]3(O)CC,2.37%,–
COc1cccc([C@@H]2Oc3ccc(Br)cc3C(=O)[C@H]2OC(=O)NCCc2ccc(OC)c(OC)c2)c1,1.09%,–
C[C@H]1Cc2c(-c3ccccc3)nc3c(c2CO1)CN(S(=O)(=O)c1ccc(Cl)c2nonc12)CC3,-0.0157% [at 12.4 µM],–
Cc1cccc(-c2nc(SCc3ccc(Br)cc3)n3[nH]c(=O)cc3n2)c1,-2.52%,–
COCCn1c(=O)c(CCc2ccccc2)nc2cnc(N3CCNCC3)nc21,2.72%,–
COc1ccc(OC)c2sc(N3CCN(C(=O)C4COc5ccccc5O4)CC3)nc12 (centres undefined),-5.31%,–
COC(=O)N1C(/C=C/C=C/c2ccc(OC)cc2)=Cc2ccccc2C1CC(C)=O (centres undefined),-6.97% [at 12.4 µM],–
C=C[C@](C)(O)CCC1C(=C)CCC2[C@@](C)(CO)CCC[C@@]12C (some centres undefined),-2.39%,–
Cc1ccc(-c2nc(SCc3ccc(Br)cc3)n3[nH]c(=O)cc3n2)cc1,–,28.2 µM (active)
CS(=O)(=O)N1CCC2(CC1)CN(Cc1ccccc1)C2,1.65%,–
Oc1c(C(c2ccc(F)cc2)N2CCN(Cc3ccccc3)CC2)sc2nc(-c3ccco3)nn12 (centres undefined),-2.07%,–

Compound,"activity change, negative = inhibition",Potency
O=C(NCCSc1ccccc1)c1ccco1,-7.71%,–
Cc1ccc(NS(=O)(=O)c2ccc(N/N=C/c3ccccc3OCC(=O)O)c([N+](=O)[O-])c2)c(C)c1,–,7.08 µM (active)
CCOC(=O)c1c(SCC(=O)Nc2cccc(C)c2C)nc(=O)[nH]c1C,-1.44%,–
O=S(O)S(=O)(=O)O,-2.82%,–
CC1(C)OC2CO[C@]3(COS(N)(=O)=O)OC(C)(C)OC3C2O1 (some centres undefined),-7.65%,–
CC1=C2[C@@H](O)[C@H]([C@@H](C)C(=O)NCCC(C)C)CC[C@@]2(C)C=CC1=O,-1.03%,–
CCOC(=O)Cn1c(=O)sc2cccc(Cl)c21,0.848%,–
OCCC(O)CO (centres undefined),–,inactive
Cc1noc(C)c1-c1ccc2ncnc(NCc3ccc4[nH]ccc4c3)c2c1,2.82%,–
CCOC(=O)c1c(C)[nH]c2c1-c1ccccc1C(=O)C2=O,–,2.82 µM (active)
COC(=O)[C@H]1C[C@@H]1[C@H](NC(=O)Oc1ccc(F)cc1)c1ccccc1,-3.56%,–
COc1ccc2c(c1)O[C@@H](c1ccc3c(c1)OCO3)[C@H](OC(=O)NCc1ccco1)C2=O,-1.86%,–
CC(=O)N1CCC2(CCCN(Cc3ccc(C#N)cc3)C2)CC1,3.65%,–
C/C=C1\C2C=C(C)CC1(N)c1ccc(=O)[nH]c1C2 (centres undefined),-1.88%,–
O=C(N/N=C/c1ccco1)c1csc2c1CCCC2,-12.9%,–
COC(=O)C1=C(C)N(Cc2ccccc2)C2=C3C(=O)N(c4ccccc4)C(=O)C3[C@@](O)(C(=O)OC)C(=O)N2C1c1ccccc1 (some centres undefined),-3.25% [at 12.4 µM] and -3.97% [at 12.4 µM],–
CC1CC[C@@]23CCC4(C)[C@@]5(C)CCC6C(C)(C)C(O)CC[C@@]6(C)C5C=C[C@@]4(OC2=O)C3C1C (some centres undefined),-0.263%,–
CC(C)C1=CC2=CC[C@H]3[C@](C)(C(=O)O)CCC[C@]3(C)C2CC1 (some centres undefined),4.37%,–
C=CCOC(=O)C(C(C)=O)C(NC(=O)OC)c1ccccc1 (centres undefined),-4.39% [at 12.4 µM],–
CC(C)C[C@@H](CC(=O)N[C@@H](CCC(=O)O)CC(=O)O)NC(=O)[C@@H]1CCCC[C@H]1NC(=O)C[C@@H](NC(=O)C[C@H](Cc1c[nH]c2ccccc12)NC(=O)[C@@H]1CCCC[C@H]1N)C(C)C,0.14%,–
CC[C@]1([C@H]2O[C@@H]([C@@H]3O[C@](O)(CO)[C@@H](C)C[C@H]3C)C[C@H]2C)CC[C@@H]([C@]2(C)CC[C@@]3(C[C@@H](O)[C@@H](C)[C@@H]([C@H](C)[C@H](OC)[C@H](C)C(=O)O)O3)O2)O1,2.14% [at 21.4 µM],–
CC1(C)C=CC(=O)[C@]2(C)C1CC(=O)[C@]1(C)C2CC[C@@]2(C)C(c3ccoc3)OC(=O)C3OC321 (some centres undefined),0.499%,–
O=C(O)c1cc(Cl)c(Cl)cc1C(=O)Nc1cccc2ncccc12,-9.89%,–
CCCCS(=O)(=O)N1C2=NC(C(=O)OC)=C(C(=O)OC)[C@@H]3N(Cc4ccccc4)c4ccccc4[C@]23C[C@H]1C(=O)OC,-0.97% [at 12.4 µM],–
